Hits are enriched below; roughly 11% of the tested compounds scored in any of these assays.
Insulin prom up – insulin promoter activators in MIN6 cells, imaging, high-content screening, mouse beta cells; MIN6 insulin promoter-GFP reporter; hits give high values; z-score at 5 µM; 190,000 tested, 0.3% active; AID 1625, 2009;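 active = z-score above 3 at 5 µM with at least 500 cells counted in the well; inconclusive = wells under 500 cells, flagged as cytotoxic or low count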
Insulin prom inh – inhibitors of insulin promoter-driven GFP, primary screen, imaging, TRM-6 cells (human fetal islet line), eGFP reporter, cell count; inhibition, % at 2 µM; AID 1273, 2008; reporter expression induced with tamoxifen; 130,000 tested, 0.9% active;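 active = inhibition above the mean plus 3 SD, with well images judged a real hit on visual review, cut at about 60% in these data, passing the limit was not always enough; inconclusive = inhibition over the cutoff but images rejected on review; inactive = inhibition not above the cutoff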
Autophagy HCS – autophagy modulators in MEF cells, primary screen, imaging, high-content, MEF GFP-LC3 | AID 463193, 2010 | MEF GFP-LC3 puncta imaging; test concentration mostly 10 µM | calls only at 10 µM (by protocol) | 190,000 tested, 0.98% active;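 active = percentage of spot-positive cells more than 3 SD above its plate mean, without a fluorescence outlier flag or 80% toxicity; inconclusive = no clear call, values can overlap the other calls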;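 also: spot-positive cell cutoff set from DMSO-treated cells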
WT yeast gro inh – growth inhibition of WT strain, primary screen, mitochondrial fusion inhibitor project, WT and mutant strains, chemical genetic; mitochondrial fusion phenotypic screen; inhibition, % at 10 µM; 190,000 tested, 2.1% active; AID 1362, 2008; in the data active = inhibition above about 58%; tested in S. cerevisiae
L major viab – Leishmania major promastigote growth inhibition, primary screen. Leishmania major promastigotes, resazurin fluorescence viability. 200,000 tested, 9% active. inhibition, % at 10 µM; in the data active = inhibition above about 50%;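 also: promastigotes grown with compound for 44 hours at 28 °C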
The depositor's hits bear a star; i = inactive; ? = inconclusive; nt = no result given; + = active, no number.

SMILES | Insulin prom up | Insulin prom inh | Autophagy HCS | WT yeast gro inh | L major viab
CCc1c(C)sc(NC(=O)c2cc(-c3ccco3)on2)c1C#N | 0.14 | 30 | i | -4 | -5
O=C(Nn1c(-c2ccc(Br)cc2)nc2ccccc2c1=O)c1cccnc1 | -0.37 | 78* | i | 17 | -7
O=[N+]([O-])c1nn(-c2ccc3c(c2)OCCO3)n(O)c1=NC1CCN(Cc2ccccc2)CC1 | 0.19 | 53 | i | -4 | 76*
Cn1cnc([N+](=O)[O-])c1SCC(O)CN1CCCCC1 (configuration not stated) | -0.66 | nt | + | -8 | 1
O=C(Nc1cccc(Cl)c1)NC1(C(=O)NCc2cccs2)CCCCC1 | 0.23 | 11 | i | 8 | 62*
CN(Cc1ccccc1)CC(O)COc1ccc(CNCc2ccc(Cl)s2)cc1 (configuration not stated) | 0.98 | nt | i | 23 | 98*
COc1ccccc1OCCSc1nc(C)c(Cc2ccccc2)c(=O)[nH]1 | -0.67 | nt | nt | nt | nt
COc1ccc(/C=N/OCC(=O)N=Nc2c(O)[nH]c3ccc(Br)cc23)cc1 | nt | 80* | i | 57 | 1
COc1cc(/C=C/c2nnc3c4ccccc4ncn23)cc(OC)c1OC | 0.99 | nt | i | 23 | 5
CCOc1ccc(/C=C2\CCc3ccccc3C2=O)cc1 | -0.26 | nt | nt | nt | nt
COc1ccc(CN2CCN(C(=O)c3ccco3)CC2)cc1OC | 0.05 | nt | i | -9 | -4
c1ccc2c(N3CCCCC3)nc(N3CCOCC3)nc2c1 | -0.67 | -92 | i | 3 | 17
CC(C)(C)NC(=O)c1ccc2c(c1)N(CC(=O)N1CCN(c3ccc(F)cc3)CC1)C(=O)C(C)(C)O2 | -0.82 | nt | i | 1 | 4
C=CCn1c(Cc2cccs2)nnc1SCC(=O)Nc1cc(OC)cc(OC)c1 | 0.31 | -83 | i | 7 | -2
O=C(c1cccc(S(=O)(=O)N2CCc3ccccc3C2)c1)N1CCN(c2ccc(O)cc2)CC1 | 0.27 | -107 | i | 1 | 65*
CCN(CCn1cccn1)Cc1nc(Cc2cccc(F)c2)no1 | 0.3 | nt | i | 4 | -4
COc1ccc(NC(=S)NC(C)Cc2cccs2)cc1 (configuration not stated) | 0.62 | nt | i | -6 | 2
O=Nc1c(-c2ccccc2)cc2ccccn12 | 1.6 | nt | i | 14 | 7
Brc1ccc(OCCCCCN2CCOCC2)cc1 | nt | 0 | i | 21 | 98*
Nc1cc(=O)[nH]c(SCC(=O)Nc2nc3ccc([N+](=O)[O-])cc3s2)n1 | -0.15 | nt | + | 1 | -6
Cc1ccc(S(=O)(=O)NNC(=O)c2cc3cc4ccccc4nc3s2)cc1 | nt | 20 | i | 22 | 92*
N=C1CCCN1CC(=O)c1ccc(Br)cc1 | -0.23 | nt | i | -5 | -3
CN(CC(=O)Nc1nc2ccccc2s1)S(=O)(=O)c1ccc(Cl)cc1 | -0.14 | -25 | i | 7 | 88*
CCCc1nc([N+](=O)[O-])c(S(=O)(=O)c2ccccc2)n1CC(C)C | 0.46 | 45 | i | 1 | 95*
CC(C)(C)C(=O)NC(=S)NNC(=O)c1ccncc1 | -0.15 | 55 | i | 5 | -3
SMILES | Insulin prom up | Insulin prom inh | Autophagy HCS | WT yeast gro inh | L major viab
Fc1ccc(C2c3cccn3CCN2C(=S)Nc2cccc(F)c2)cc1 (configuration not stated) | -0.17 | -4 | i | 80* | 21
COc1ccc(OC)c(-c2csc(NC(=O)CSc3ccc(Br)cc3)n2)c1 | -0.79 | nt | i | 36 | 53*
Cc1ccc(-n2nc3c(c2NC(=O)/C=C\c2ccc4c(c2)OCO4)CSC3)c(C)c1 | 1.1 | 37 | i | 36 | 99*
CN=c1scc(-c2cccs2)n1/N=C/c1ccc(O)c(O)c1O | -0.38 | nt | i | 24 | -10
CC(C)COC(=O)CCn1[nH]c(=O)c2ccccc2c1=O | -1.1 | 24 | i | 19 | -5
CCCc1[nH]nc2c1C(c1ccsc1)C(C#N)=C(N)O2 (configuration not stated) | 0.19 | -50 | i | 1 | 31
O=C1c2ccccc2OC2(C=Cc3ccccc3O2)N1Cc1ccccc1 (configuration not stated) | nt | nt | i | 69* | 24
COc1ccc(N=C2SC(CC(=O)Nc3ccccc3)C(=O)N2CCN2CCOCC2)cc1 (configuration not stated) | -0.37 | nt | i | 2 | 56*
OC(COc1ccccc1CNCc1cccnc1)CN1CCc2ccccc2C1 (configuration not stated) | 0.38 | nt | i | 9 | 9
OC(CCCCN1CCCCC1)c1ccccc1 (configuration not stated) | -0.11 | 26 | i | 2 | 54*
Cc1cnc(C(=O)OCC(=O)N2c3ccccc3NC(=O)C2(C)C)cn1 | -1.1 | nt | i | -29 | 7
CCOc1ccccc1NC(C)C(=O)Nc1cc(C(F)(F)F)ccc1N1CCOCC1 (configuration not stated) | -0.54 | nt | i | 69* | 3
Cc1c(NC(=O)C(C)OC(=O)CC2Sc3ccccc3NC2=O)c(=O)n(-c2ccccc2)n1C (configuration not stated) | 0.85 | 0 | i | -6 | 21
Cc1ccc(S(=O)(=O)C(C#N)=C2N(C)c3ccccc3N2C)cc1 | -0.44 | nt | + | nt | 11
Cc1cc(C)cc(NC2=CC(=O)CC(c3ccco3)C2)c1 (configuration not stated) | 0.46 | -36 | i | -27 | 5
Cc1cccc(N2CCN(C(=O)Cc3ccc(Br)cc3)CC2)c1C | -0.44 | -8 | i | 15 | -1
CC(C)C(NC(=O)c1ccc(C(C)(C)C)cc1)C(=O)NC1=NCCS1 (configuration not stated) | nt | -47 | i | 63* | 29
Cc1cccc(NC(=S)N(CCCN2CCOCC2)C(C)c2cc3ccccc3o2)c1 (configuration not stated) | -0.4 | nt | i | 42 | 81*
O=C(Nn1c(C2CCCCC2)nc2ccccc2c1=O)c1ccc([N+](=O)[O-])cc1Cl | -0.44 | 37 | i | -13 | 9
NC(=O)N/N=C/c1cccc(OCc2ccc(F)cc2)c1 | 0.28 | 0 | i | -2 | 8
Cc1cc(C)cc(C(=O)N(c2ccccn2)C(C)c2ccco2)c1 (configuration not stated) | nt | -27 | i | 29 | -3
Cc1c(O)ccc2c(CN3CCN(C/C=C/c4ccccc4)CC3)cc(=O)oc12 | -0.63 | nt | nt | nt | nt
Oc1ccccc1-c1nc(NCCN2CCOCC2)c2ccccc2n1 | 0.15 | -21 | i | 36 | 49
CCCNC(=S)Nc1ccc(F)cc1F | 0.5 | nt | nt | nt | nt
Cc1noc(C)c1COC(=O)[C@H](C)NS(=O)(=O)c1ccc(Cl)c(Cl)c1 | nt | -4 | i | 3 | 73*
Cc1cc(C)c(S(=O)(=O)N2CCN(C(=O)c3cccs3)CC2)c(C)c1 | -0.62 | -43 | i | 7 | 62*
CCNC(=S)Nc1ccc(Cl)c([N+](=O)[O-])c1 | 0.1 | 18 | i | -13 | 3
O=C(NCc1ccccc1)NCc1cccs1 | 0.55 | nt | i | 17 | -4
Cc1csc(NC(=O)C2CCN(S(=O)(=O)c3cccs3)CC2)n1 | -1.7 | 0 | i | -2 | 27

Source: PubChem BioAssay (several laboratories)
